# Out of some 5,500 compounds screened, about 2,000 (36%) were called active. Another 18% or so got no clear call; they are omitted. The list shows a part of the results. Unmarked numbers belong to inactive results. Rule as the data show it: active = normalized growth mostly below about 0.91 (no sharp cut-off); inconclusive = no clear call, values can overlap the other calls; inactive = mostly above about 0.92.
# Assay: chemical genetic growth profiling, strain panel (AID 1159580);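 also: tested at 20 µM; growth read once vehicle control cultures reached saturation at 30 °C; 1 = growth at the plate median or of vehicle wells; lower values mean less growth of the strain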
# Conditions: S. cerevisiae deletion strains, growth OD
smiles,measurement,setting,value
CC(C)c1ccc(-c2cc(=O)c3ccccc3o2)cc1,normalized growth,"locus YAR019C, strain CDC15, hits give low values",0.937
same,normalized growth,"locus YBL105C, strain PKC1, hits give low values",0.935
same,normalized growth,"locus YBR135W, strain CKS1, hits give low values",0.932
same,normalized growth,"locus YBR136W, strain MEC1, hits give low values",0.941
same,normalized growth,"locus YBR160W, strain CDC28, hits give low values",0.941
same,normalized growth,"locus YDL017W, strain CDC7, hits give low values",0.932
same,normalized growth,"locus YDL028C, strain MPS1, hits give low values",0.933
same,normalized growth,"locus YDL101C, strain DUN1, hits give low values",0.945
same,normalized growth,"locus YDL108W, strain KIN28, hits give low values",0.934
same,normalized growth,"locus YDL132W, strain cdc53, hits give low values",0.948
same,normalized growth,"locus YDL214C, strain PRR2, hits give low values",0.814
same,normalized growth,"locus YDR052C, strain DBF4, hits give low values",0.944
same,normalized growth,"locus YDR054C, strain cdc34, hits give low values",0.917
same,normalized growth,"locus YDR226W, strain ADK1, hits give low values",0.931
same,normalized growth,"locus YDR477W, strain SNF1, hits give low values",0.791
same,normalized growth,"locus YER123W, strain YCK3, hits give low values",0.721
same,normalized growth,"locus YER133W, strain GLC7, hits give low values",0.762
same,normalized growth,"locus YFL009W, strain cdc4, hits give low values",0.921
same,normalized growth,"locus YFL029C, strain CAK1, hits give low values",0.932
same,normalized growth,"locus YFR003C, strain YPI1, hits give low values",0.928
same,normalized growth,"locus YFR019W, strain FAB1, hits give low values",0.864
same,normalized growth,"locus YFR028C, strain CDC14, hits give low values",0.915
same,normalized growth,"locus YGR040W, strain KSS1, hits give low values",0.728
same,normalized growth,"locus YGR052W, strain FMP48, hits give low values",0.759
same,normalized growth,"locus YGR092W, strain DBF2, hits give low values",0.569
same,normalized growth,"locus YHR030C, strain SLT2, hits give low values",0.631 (active)
same,normalized growth,"locus YHR079C, strain IRE1, hits give low values",0.849
same,normalized growth,"locus YHR082C, strain KSP1, hits give low values",0.875
same,normalized growth,"locus YHR205W, strain SCH9, hits give low values",0.82
same,normalized growth,"locus YIL147C, strain SLN1, hits give low values",0.932
same,normalized growth,"locus YJL095W, strain BCK1, hits give low values",0.82
same,normalized growth,"locus YJL128C, strain PBS2, hits give low values",0.86
same,normalized growth,"locus YJL157C, strain FAR1, hits give low values",0.832
same,normalized growth,"locus YJR016C, strain ILV3, hits give low values",0.922
same,normalized growth,"locus YJR066W, strain TOR1 (second series), hits give low values",0.633
same,normalized growth,"locus YJR066W, strain TOR1, hits give low values",0.863
same,normalized growth,"locus YKL048C, strain ELM1, hits give low values",0.797 (active)
same,normalized growth,"locus YKL067W, strain YNK1, hits give low values",0.812
same,normalized growth,"locus YKL101W, strain HSL1, hits give low values",0.725
same,normalized growth,"locus YKL193C, strain SDS22, hits give low values",0.928
same,normalized growth,"locus YKL203C, strain TOR2, hits give low values",0.836
same,normalized growth,"locus YLR113W, strain HOG1, hits give low values",0.596 (active)
same,normalized growth,"locus YLR133W, strain CKI1, hits give low values",0.855
same,normalized growth,"locus YLR403W, strain SFP1, hits give low values",0.858
same,normalized growth,"locus YML070W, strain DAK1, hits give low values",0.698
same,normalized growth,"locus YMR001C, strain CDC5, hits give low values",0.921
same,normalized growth,"locus YMR205C, strain PFK2 (second series), hits give low values",0.846
same,normalized growth,"locus YMR277W, strain FCP1, hits give low values",0.917
same,normalized growth,"locus YNL006W, strain LST8, hits give low values",0.932
same,normalized growth,"locus YNL020C, strain ARK1, hits give low values",0.833
same,normalized growth,"locus YNL161W, strain CBK1, hits give low values",0.934
same,normalized growth,"locus YNL183C, strain NPR1, hits give low values",0.861
same,normalized growth,"locus YNL207W, strain RIO2, hits give low values",0.924
same,normalized growth,"locus YNL222W, strain SSU72, hits give low values",0.934
same,normalized growth,"locus YNL307C, strain MCK1 (second series), hits give low values",0.809
same,normalized growth,"locus YOL078W, strain AVO1, hits give low values",0.928
same,normalized growth,"locus YOL136C, strain PFK27, hits give low values",0.792
same,normalized growth,"locus YOR061W, strain CKA2, hits give low values",0.822
same,normalized growth,"locus YOR119C, strain RIO1, hits give low values",0.778
same,normalized growth,"locus YOR231W, strain MKK1, hits give low values",0.799
same,normalized growth,"locus YOR329C, strain SCD5, hits give low values",0.939
same,normalized growth,"locus YPL031C, strain PHO85, hits give low values",0.781
same,normalized growth,"locus YPL153C, strain RAD53, hits give low values",0.716
same,normalized growth,"locus YPL204W, strain HRR25, hits give low values",0.724
same,normalized growth,"locus YPL209C, strain IPL1, hits give low values",0.937
same,normalized growth,"locus YPL256C, strain CLN2, hits give low values",0.714 (active)
same,normalized growth,"locus YPR025C, strain CCL1, hits give low values",0.937
same,normalized growth,"locus YPR106W, strain ISR1, hits give low values",0.926
same,normalized growth,"locus YPR111W, strain DBF20, hits give low values",0.918
same,normalized growth,"strain NNK1, hits give low values",0.921
same,normalized growth,"strain TSCII, hits give low values",0.929

# From PubChem BioAssay AID1159580 (chemical genetic matrix, 2015)
